Measurements published in PubChem BioAssay AID588342 (National Center for Advancing Translational Sciences (NCATS), 2011).
Out of some 360,000 compounds screened, about 25,000 (6.9%) were called active. Not shown: some 9% with an inconclusive outcome. Calls come from the whole dose curve; as a rule, active = well fitted inhibition curve with a large enough effect; inconclusive = small, poorly fitted or top-dose-only effect; inactive = flat fitted curve, though single readings scatter. Many of the other results were omitted from the sample, so actives are more common in it than they were.

biological target: Luciferin 4-monooxygenase (Photinus pyralis) (UniProt P08659); experiment: qHTS profiling assay for firefly luciferase inhibitor/activator using purifed enzyme and Km concentrations of substrates (counterscreen for miR-21 project); conditions: purified FLuc, luminescence inhibition; series mostly up to 57.5 µM; activity change, negative = inhibition: at the top concentration; note: nearly all actives have a fitted effect of over 55% in size;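 for activity change, negative = inhibition: plate controls were vehicle for no effect and reference inhibitor for full effect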
In short: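 Purified P. pyralis luciferase (10nM final) with 10uM D-luciferin and 10uM ATP (Km levels) in 50mM Tris acetate pH 7.5, 10mM Mg acetate, 0.01% Tween-20, 0.05% BSA; qHTS 6-point titration, ~60 µM downward; luminescence read.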
Potency is the fitted concentration of half-maximal effect.

Sequence of Luciferin 4-monooxygenase (Photinus pyralis) (P08659 whole entry, looked up): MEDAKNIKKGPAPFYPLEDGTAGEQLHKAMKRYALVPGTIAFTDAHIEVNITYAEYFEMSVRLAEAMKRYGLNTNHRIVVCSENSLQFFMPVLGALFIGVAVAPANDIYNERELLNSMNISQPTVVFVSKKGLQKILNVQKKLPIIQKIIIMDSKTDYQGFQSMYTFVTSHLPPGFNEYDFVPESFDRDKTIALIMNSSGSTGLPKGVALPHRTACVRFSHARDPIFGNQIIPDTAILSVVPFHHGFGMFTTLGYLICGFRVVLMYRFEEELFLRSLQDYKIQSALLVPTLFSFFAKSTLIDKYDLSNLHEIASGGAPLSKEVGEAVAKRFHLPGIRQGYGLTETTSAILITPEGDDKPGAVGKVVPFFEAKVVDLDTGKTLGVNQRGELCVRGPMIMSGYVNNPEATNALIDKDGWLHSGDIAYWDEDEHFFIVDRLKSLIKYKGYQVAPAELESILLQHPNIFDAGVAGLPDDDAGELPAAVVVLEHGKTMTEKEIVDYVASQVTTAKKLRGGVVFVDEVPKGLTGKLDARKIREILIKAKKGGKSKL

SMILES	Potency	activity change, negative = inhibition
O=C(Nc1cc(-c2nc3ccccc3o2)ccc1Cl)c1cc([N+](=O)[O-])ccc1N1CCOCC1		-12.3% (inactive)
O=S(=O)(NCCS(=O)(=O)N1CCN(c2ccccc2)CC1)c1ccc(Cl)cc1		0.0657% (inactive)
CC(C)CNC(=O)CC(c1ccccc1)c1c(O)ccc2ccccc12 (stereo not given)		8.33% (inactive)
CCOc1ccc(S(=O)(=O)c2cn(Cc3ccc(OC)cc3)c3ccc(F)cc3c2=O)cc1		-3.31% (inactive)
CC(=O)c1ccc(N2CCN(C3C(=O)c4ccccc4N3C(C)=O)CC2)cc1 (stereo not given)		-11.4% (inactive)
COc1ccc2[nH]cc(CCN3C(=O)c4ccc(C(=O)O)cc4C3=O)c2c1	21.3 µM (active)	
CCCNC(=O)c1ccc(Cn2c(SCC(N)=O)nc3ccccc3c2=O)cc1		-0.682% (inactive)
Cc1ccc(OCC(=O)OCc2cc(=O)n3nc(C4CC4)sc3n2)cc1		-5.96% (inactive)
Fc1ccc(-n2ncc3c(Nc4ccc(Oc5ccccc5)cc4)ncnc32)cc1		-2.7% (inactive)
COc1ccc(CNC(=O)CS(=O)Cc2nc(-c3cccc(C)c3)oc2C)cc1 (stereo not given)		-17.5% (inactive)
O=C(NCc1ccccc1)C1CCN(C(=O)Cc2ccccc2)CC1		4.44% (inactive)
c1ccc(CSCCc2ccncc2)cc1		3.4% (inactive)
CCOc1ccc(C2C(=O)N(C3CCCCC3)CC(=O)N2CCC2=CCCCC2)cc1OC (stereo not given)		0.188% (inactive)
COc1ccc(C)cc1-n1c(-c2ccc(C)cc2)cc2c1CC(C)(C)CC2=O		5.93% (inactive)
CCCCn1c(SCc2ncc(-c3ccccc3)o2)nc2cc(S(N)(=O)=O)ccc21		-17.5% (inactive)
O=C(O)CCn1c(O)c(C=C2N=c3ccccc3=N2)sc1=S	1.07 µM (active)	
COc1cccc(NC(=O)c2ccc3nc(CCc4ccccc4)oc3c2)c1	23.9 µM (active)	
O=C(Nc1cccc(-n2cnnn2)c1)c1cccnc1		-1.84% (inactive)
CCN(CC)c1ccc(C2C(C(N)=O)=C(C)Nc3nc(SCc4ccccc4)nn32)cc1 (stereo not given)		-0.212% (inactive)
CN(CC(=O)Nc1c(Cl)cccc1Cl)C(=O)CC1OC(=O)c2ccccc21 (stereo not given)		3.1% (inactive)
Cc1ccc(-n2c(SCC(=O)N3c4ccccc4Sc4ccccc43)nnc2-c2ccncc2)cc1		0.549% (inactive)
CCOC(=O)Cc1csc(NC(=O)CSc2nc(C)cc(=O)[nH]2)n1		-11% (inactive)
Cc1ccc(C(NC(=O)N2CCCC2)C(Cl)(Cl)Cl)cc1F (stereo not given)		-0.884% (inactive)
CCCCCN1CC(O)=C(c2nc(-c3ccc(Cl)cc3)cs2)C1=N		-2.37% (inactive)
CCOc1ccc(NC(=O)c2cc(S(=O)(=O)N3CCCC3)c[nH]2)cc1		-4.94% (inactive)

SMILES	Potency	activity change, negative = inhibition
CCn1c(CSc2nc(C)cc(C)n2)nnc1SCC(N)=O		0.421% (inactive)
CCc1ccc(CNCc2c(C(=O)O)n(Cc3ccc(F)cc3Cl)c3cc(OC)ccc23)cc1		-6.35% (inactive)
Oc1cccc(/C=N/Nc2ccc(Cl)nn2)c1O	8.49 µM (active)	
Cc1ccc(Cn2c(=O)n(-c3ccc(C)cc3)c(=O)c3c2c2cc(C)ccc2n3C)cc1		0.879% (inactive)
N/C(=N\OC(=O)c1cc(-c2ccccc2)nc2ccccc12)c1ccncc1	21.3 µM (active)	
Cc1cc2c(C)nc(N/N=C/c3ccccc3)nc2o1	9.53 µM (active)	
O=C(NCC1CCCO1)c1ccccc1-c1nc(-c2ccccc2Cl)no1 (stereo not given)	12 µM (active)	
CCOc1ccccc1C(=O)Nc1ccc(S(=O)(=O)N2CCCCC2c2cccnc2)cc1 (stereo not given)		-8.52% (inactive)
CN(C(=O)CSc1nnc(C2CC2)n1C)C1CCCc2ccccc21 (stereo not given)		1.86% (inactive)
Cc1oc(-c2ccccc2)nc1Cn1c(SCc2cccc(C(F)(F)F)c2)nc2cccnc21		-14.9% (inactive)
Cc1oc(-c2ccccc2F)nc1CN1CCC(C(=O)NCCc2ccc(Cl)cc2)CC1		-14.6% (inactive)
Cc1ccc(NC(=O)CN(C)C(=O)Cn2nnc(-c3ccccc3)n2)cc1		1.45% (inactive)
CCc1cc(CNC(=O)CC2C(=O)NCCN2CC2CCCCC2)on1 (stereo not given)		3.31% (inactive)
CSc1nc(Nc2ccc(F)cc2)cc(-c2ccccc2)n1		-13% (inactive)
CC1CCN(CC(=O)c2c[nH]c3ccccc23)CC1		-0.382% (inactive)
Cc1cccc(N(C(=O)c2sc(C)nc2C)C(C(=O)NCC2CCCO2)c2ccccc2)c1 (stereo not given)		-0.32% (inactive)
CCC(=O)Nc1ccc(C(=O)NNC(=O)c2ccc(Cl)cc2)cc1		-3.51% (inactive)
COc1cccc2c1cc1c(=O)n(CC(=O)N3CCN(c4cccc(Cl)c4)CC3)nc(C)n12		2.9% (inactive)
O=C(NC1CCN(Cc2ccccc2)CC1)c1ccc(Cn2c(=O)c3ccccc3n(Cc3cccc(F)c3)c2=O)cc1		-5.59% (inactive)
CC(=O)N1CCCc2cc(S(=O)(=O)N3CCC(C(=O)NCc4ccc(C)cc4)CC3)ccc21		0.565% (inactive)
COc1ccc(C(=O)N[C@H](C(=O)NCc2ccccc2)C(C)C)cc1		0.173% (inactive)
Cc1nc(-c2ccc(F)cc2)c(CC(=O)N(C)CC(=O)Nc2c(C)cccc2C)s1		-1.73% (inactive)
COc1cc(OC)c(/C=N/NC(=O)c2ccc([N+](=O)[O-])cc2)cc1Br		-14.7% (inactive)
COc1cccc(/C=C2\SC(=N)N(c3ccc(F)cc3)C2=O)c1		2.74% (inactive)
O=S(=O)(c1ccc(SCc2ccc(Br)cc2)nc1)N1CCOCC1		1.23% (inactive)
